Records with an inconclusive call do not appear. The source made the active and inactive calls. Calls come from the whole dose curve; as a rule, active = well fitted cell-killing curve with a large enough effect; inconclusive = small, poorly fitted or top-dose-only effect, or effect the other way; inactive = flat fitted curve, though single readings scatter. Where a SMILES comes first, the peptide text is derived from it. Bridges are numbered along the chain shown (N, C = ends). [ ]: non-standard residue; d: D form. The star is where a group is joined. X1 = CCC(C)C(N)C1=NC(C(=O)*)CS1; dOrn = NCCC[C@@H](N)C(=O)O
How the values were obtained:
Assay in all cases: Primary qHTS to identify gynecologic anti-cancer compounds using libraries of approved drugs and bioactive compounds (AID 1345084); note: nearly all actives have a fitted effect of over 55% in size
Conditions in all cases: Gynecologic cancer cell panel viability, ATPlite luminescence, 48 h; series mostly up to 57.5 µM
C33A = test system: C33A
Summary of the method: (§1)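 48 h compound exposure at 37 C, 5% CO2; five-point qHTS. ATPlite luminescence readout of cell ATP.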

CAOV3 = test system: CAOV3
Summary of the method: as §1

CASKI = test system: CASKI
Summary of the method: as §1

Measured: Potency

Cc1nn(C)c(COc2ccc(N3CCN(S(=O)(=O)N(C)C)CC3)cc2)c1-c1cccc2c(CCCOc3cccc4ccccc34)c(C(=O)O)n(CCN3CCOCC3)c12
inactive: all assays above

Cc1c(-c2ccnn2C)cc(C(=O)NCc2ccc(S(C)(=O)=O)cn2)c(=O)n1-c1cccc(C(F)(F)F)c1
inactive: all assays above

CCC(C)/C=C(C)/C=C/C1=CC2=C(Cl)C(=O)C(C)(OC(C)=O)C(=O)C2=CN1CCCC(=O)O (stereo unspecified)
inactive: all assays above

COc1c(C)c(OCC=C(C)C)cc2c1C(=O)NC2=O
inactive: all assays above

CCC(C)C(N)C1=NC(C(=O)N[C@@H](CC(C)C)C(=O)N[C@H](CCC(=O)O)C(=O)N[C@H](C(=O)N[C@H]2CCCCNC(=O)[C@H](CC(N)=O)NC(=O)[C@@H](CC(=O)O)NC(=O)[C@H](Cc3cnc[nH]3)NC(=O)[C@@H](Cc3ccccc3)NC(=O)[C@H]([C@@H](C)CC)NC(=O)[C@@H](CCCN)NC2=O)[C@@H](C)CC)CS1 (stereo partly specified) (X1-L[dE]IK[dOrn]I[dF]H[dD]N; lactam 4-C)
inactive: all assays above

CC[C@H]1OC(=O)[C@H](C)[C@@H](OC2C[C@@](C)(OC)[C@@H](O)[C@H](C)O2)[C@H](C)[C@@H](OC2O[C@H](C)C[C@H](NC)[C@H]2O)[C@](C)(O)C[C@@H](C)CN(C)[C@H](C)[C@@H](O)[C@]1(C)O (stereo partly specified)
inactive: all assays above

C[C@@H]1C(=O)O[C@H]2[C@H]1CC[C@@]1(C)C(=O)C=C[C@](C)(O)[C@H]21
inactive: all assays above
